Sampled rows, rich in hits. Any-hit rate of the full collection: about 19%.
Pf growth 48h – inhibits P. falciparum growth in the first generation, 48 h; P. falciparum luciferase growth in erythrocytes, 48 h; Potency, µM (series often up to 28.7 µM), for inactives: at the highest dose activity change, negative = inhibition, most hits filed as inhibitors; 310,000 compounds, 5.9% hits; AID 504832; further: potency means the concentration at half of the fitted maximal effect; on the % scale 0 is the no-effect control and ±100 the full control effect
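A one-generation exposure of luciferase-tagged malaria parasites in RPMI 1640/Albumax erythrocyte culture, 37 C and 5% CO2. Inhibition is inferred from decreased luminescence after adding detection reagent.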
MARV entry inh – Marburg virus entry inhibition; 300,000 compounds, 1.8% hits; Potency, µM (series often up to 37.8 µM), for inactives: at the top dose activity change, negative = inhibition, hits mostly inhibitors; Marburg virus pseudotyped entry inhibition, cell reporter; calls by dose curve; tested in HEK293 cells; further: potency means the concentration at half of the fitted maximal effect; on the % scale 0 is the no-effect control and ±100 the full control effect
LASV entry inh – inhibitors of Lassa virus binding or cell entry | AID 540256 | 300,000 compounds, 1.2% hits | Potency, µM (doses to about 37.9 µM), without a hit: at the top dose activity change, negative = inhibition, most hits filed as inhibitors | Lassa virus pseudotype entry inhibition, cell reporter; calls by dose curve; tested in HEK293 cells; further: potency means the concentration at half of the fitted maximal effect; on the % scale 0 is the no-effect control and ±100 the full control effect; nearly all actives have a fitted effect of over 50% in size
Cycloheximide cs – counter-screen for Shiga toxin inhibitors: cycloheximide protein synthesis inhibition; cell reporter, cycloheximide protein synthesis inhibition counterscreen; max response, %; 300,000 compounds, 12% hits; in the data active means max response mostly above about 13%, no sharp cut-off; inactive means mostly below about 14%; further: read at 38.3 µM for the half of the compounds with a filed dose; 0% is about no effect
Pf growth 96h – P. falciparum growth inhibition at 96 hour, primary screen for plastid delayed-death inhibitors; P. falciparum luciferase reporter growth, 96 h; Potency, µM (top dose mostly 28.7 µM), without a hit: at the highest dose activity change, negative = inhibition, hits mostly inhibitors; 320,000 compounds, 6.9% hits; AID 504834; further: potency means the concentration at half of the fitted maximal effect; on the % scale 0 is the no-effect control and ±100 the full control effect
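Luminescence readout: decreased luciferase signal marks inhibited growth of reporter-expressing P. falciparum in infected red cells (2% hematocrit, 0.05% parasitemia final), exposed to compound two generations (96 h, 37 C, 5% CO2).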
Shiga inhibitor – Shiga toxin inhibition; Vero cells, Shiga toxin protein synthesis inhibition reporter; inhibition, % at 38.7 µM; 290,000 compounds, 9.2% hits; in the data active means inhibition mostly above about 28%, no sharp cut-off; inactive means mostly below about 43%; further: 0% is about no effect
G2M arrest HeLa – HeLa G2/M cell cycle arrest induction. HeLa cell cycle G2/M arrest, Hoechst DNA content imaging. 25 compounds, 60% hits. Potency, µM, actives largely listed as inhibitors. AID 2441. shares compounds with MARV entry inh
WI-38 tox – counter-screen for perinucleolar compartment inhibitors: WI-38 cytotoxicity; AID 2729; Potency, µM (doses to about 46.1 µM), for inactives: at the top dose activity change, negative = cytotoxicity, usual class: inhibitors; WI-38 normal lung fibroblasts, ATPLite luminescence ATP viability, 24 h; shares compounds with MARV entry inh; 120 tested, under 10 active
PNC inh conf – confirmation of perinucleolar compartment assembly inhibitors; 120 compounds, 50% hits; AID 2730; PC3M PTB-GFP, PNC prevalence imaging, 16 h; Potency, µM (doses to about 46.1 µM), for the others: at the highest dose activity, negative = PNC inhibition, usual class: inhibitors; shares compounds with MARV entry inh
PC3M casp3-7 – PC3M caspase 3/7 activation by PNC inhibitor hits; 120 tested, under 10 active; shares compounds with MARV entry inh; PC3M-GFP caspase 3/7 activation, luminescence, 24 h; activity change, positive = activation, % at 46.1 µM; AID 2731
Starred values were filed as active, the others as inactive; u = inconclusive; x = not tested or not shown; ! = repeats disagree; [ ] = dose if it differs, or a comment. Unless noted, the call rests on the fitted dose curve; in most records, active means well fitted curve in the direction sought with a large enough effect; inconclusive means small, poorly fitted or top-dose-only effect, or another doubt; inactive means no such curve, though single readings can be large; an effect the other way counts as inactive or inconclusive.

SMILES	Pf growth 48h	MARV entry inh	LASV entry inh	Cycloheximide cs	Pf growth 96h	Shiga inhibitor	WI-38 tox	PNC inh conf	PC3M casp3-7	others
O=C(Cc1nc2ccccc2[nH]1)N/N=C/c1ccccc1	22.3%	16.6%	-0.7%	2.6	-26.2%	2.1	x	x	x
O=Cc1ccc(OCCCOc2cccc3cccnc23)cc1	36.4%	x	x	10.1	4.5%	-3.9	x	x	x
C/C(N)=C(/C#N)C(=O)COC(=O)c1cc(C)n(-c2ccc(F)cc2)c1C	8.28µM*	2µM*	u	72.2*	3.29µM*	96.0*	-3.9%	12.6µM*	-8.5
Cc1c(C#N)c(N)nc2c3c(sc12)NC(=O)CC3c1ccc(F)cc1 (stereo unspecified)	18.5%	u	14.9%	5.2	u	11.1	-11.8%	-10.4%	-5.8
Cc1cnc(NC(=O)COc2cccc3c2OC(C)(C)C3)s1	4.9%	u	0.708µM*	11.6	-4.9%	-12.8	-4.3%	7.94µM*	-3.0
c1nc(N2CCNCC2)c2sc3nc(N4CCOCC4)c4c(c3c2n1)CCC4	11.6%	-0.5%	x	-1.4	-1.2%	-7.6	x	x	x
COc1ccc(-n2c(SC(C)C(=O)Nc3ncc(Cl)cc3Cl)nc3ccccc32)cc1 (stereo unspecified)	10.4µM*	u	0.251µM*	1.9	u	-2.4	u	3.16µM*	3.7
O=C(N/N=C\c1ccc([N+](=O)[O-])s1)c1cncc(Br)c1	8.28µM*	2.59µM*	2.91µM*	-3.0	3.29µM*	-5.9	-26.3%	22.4µM*	u
COc1ccc(CN2CCC(C(=O)NCCc3ccc(OC)c(OC)c3)CC2)c(OC)c1	x	u	-0.6%	-1.5	u	1.0	-27.2%	u	-8.2
O=c1c2ccccc2nnn1CSc1ccc2ccccc2n1	-5.1%	13.4%	-0.6%	10.8	u	10.8	19.3%	u	-8.0
Cc1sc2nc(C3CC3)nc(SCC(=O)N3c4ccccc4CC3C)c2c1C (stereo unspecified)	u	4.11µM*	1.83µM*	1.2	47.9%	-13.1	-0.6%	7.08µM*	-1.3
CNC1=C(N(C(C)=O)c2ccc(Br)cc2)C(=O)c2ccccc2C1=O	0.0415µM*	2.31µM*	5.62µM*	-7.6	0.0294µM*	-13.0	u	u	u
CCC(=O)N(c1ccc(C(=O)O)cc1)c1nc(-c2ccc(OC)cc2)c(C)s1	u	x	x	-4.7	-0.7%	7.1	x	x	x
Oc1ccc(-c2nc(-c3ccc(F)cc3)c(-c3ccncc3)[nH]2)cc1	u	5.01µM*	u	x	13.1µM*	x	x	x	x	G2M arrest HeLa=u
CNc1ccc2oc(C[C@H]3O[C@@]4(CC[C@H]3C)O[C@H]([C@H](C)C(=O)c3ccc[nH]3)[C@H](C)C[C@H]4C)nc2c1C(=O)O	0.928µM*	2.91µM*	0.231µM*	-4.6	0.415µM*	-2.7	x	x	x	G2M arrest HeLa=4.47*
CC1(C)CC(=O)C(C=NCCN2CCN(C(=O)CC3CCCC3)CC2)=C(O)C1	-0.2%	23.6%	6.6%	9.6	u	10.0	x	x	x
CSc1nc(-c2ccc(C)cc2)nc(C(Cl)Cl)n1	5.5%	u	u	0.4	67.3%	-3.6	-13.4%	12.6µM*	u
Cc1ccc(NC(=O)CCCn2c(=O)c3cccn3c3ccccc32)c(Cl)c1	x	x	1.4%[46.1 µM]	x	x	x	x	x	x
CCOc1cc(C(N)=O)cc(Br)c1OC	2.9%	-4.9%	3.0%	-2.5	-7.5%	-7.2	x	x	x
CCOC(=O)c1ccccc1NC(=O)CSc1nnc(Cc2cccn2C)n1-c1ccc(F)cc1	u	1.4%	u	-2.8	58.5%	24.1	x	x	x
Brc1cccc(OCCCCN2CCCCC2)c1	-1.9%	u	-8.2%	-3.0	u	-5.4	x	x	x
O=C(N/N=C/c1ccncc1)c1ccc(OCc2ccccc2)cc1	u	x	x	0.8	u	24.8	x	x	x
O=C(N/N=C/c1cc(Cl)ccc1O)C(=O)Nc1ccccc1OC(F)(F)C(F)F	u	u	u	-3.4	0.0%	15.2	-7.8%	u	6.4
Cc1cc(C)c(S(=O)(=O)/N=C2/C=C(Sc3ncn[nH]3)C(=O)c3ccccc32)cc1C	1.65µM*	1.58µM*	12.6µM*	32.6*	10.4µM*	48.3*	-6.7%	6.31µM*	-7.0
CCOC(=O)N1CCN(C(=O)c2ccc(Cn3c(=S)[nH]c4cc(OCC)c(OCC)cc4c3=O)cc2)CC1	u	u	u	-3.6	34.6%	-4.1	x	x	x
SMILES	Pf growth 48h	MARV entry inh	LASV entry inh	Cycloheximide cs	Pf growth 96h	Shiga inhibitor	WI-38 tox	PNC inh conf	PC3M casp3-7	others
O=C(Nc1ccc(C(=O)N2CCCCC2)cc1)c1ccccc1Br	x	3.3%[46.1 µM]	-21.8%[46.1 µM]	x	x	x	x	x	x
CCC1(O)CC2CN(CCc3c([nH]c4ccccc34)[C@@](C(=O)OC)(c3cc4c(cc3OC)N(C=O)C3[C@]45CCN4CC=C[C@@](CC)([C@@H](OC(C)=O)[C@]3(O)C(=O)OC)[C@H]45)C2)C1 (stereo partly specified)	x	12.6µM*!	x	x	x	x	x	x	x	G2M arrest HeLa=u
O=C(NCCCn1ccnc1)C1CC(c2ccccc2Cl)=NO1 (stereo unspecified)	4.7%	-0.8%[46.1 µM]	3.1%	-5.0	52.9%	15.5	x	x	x
CC(C)CNC(=O)CSc1nnc(-c2cccc(S(=O)(=O)N3CCCCC3)c2)o1	-0.7%	-5.3%[46.1 µM]	-7.3%	0.2	15.9%	18.2	-8.6%	-22.1%	-6.6
O=C(Nc1cccc(C(F)(F)F)c1)N1CCC(c2nc(-c3ccc(F)cc3)no2)CC1	u	u	22.7%[14.3 µM]	-2.5	291.3%	0.0	x	x	x
COc1ccc(N2C(=O)C3C4C=CC(C4)C3C2=O)c([N+](=O)[O-])c1 (stereo unspecified)	-15.9%	x	x	1.7	33.0%	-5.2	x	x	x
Cc1sc2nc(C(C)Sc3nnc(C)n3-c3ccccc3)[nH]c(=O)c2c1C (stereo unspecified)	-23.1%	0.0%	x	-2.8	x	3.4	x	x	x
CC(=O)c1c(C)cc(C)c(CSc2nc(C)cc(=O)[nH]2)c1C	-11.6%	u	-14.2%	9.2	-17.5%	-17.0	0.1%	u	-4.0

Source: PubChem BioAssay
